Data taken from PMC5836133, “The intracellular immune receptor Rx1 regulates the DNA-binding activity of a Golden2-like transcription factor”.
Whole data set: some 16,000 sequences, median “e-score” near -0.044, cut for the highest 2% near 0.38. Many of the other results were omitted from the sample, so the highest values are more common in it than they were.

Target: T1, GST-NbGlk1(82-244) (Nicotiana benthamiana)
T1 chain: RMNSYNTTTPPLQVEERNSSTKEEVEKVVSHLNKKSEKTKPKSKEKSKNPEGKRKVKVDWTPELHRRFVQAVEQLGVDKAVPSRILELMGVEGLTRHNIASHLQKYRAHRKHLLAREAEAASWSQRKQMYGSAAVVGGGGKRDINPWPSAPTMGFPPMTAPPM
Assay: protein-binding microarray; NbGlk1 is a Golden2-like transcription factor of Nicotiana benthamiana; high values mean tight binding
Conditions: protein: recombinant; tags: GST (pTH6838); dsDNA, one strand shown

Row | Sequence | binding signal
1 | AATCAAAA | 0.296 ± 0.0471 E-score
2 | ATCTCATC | 0.312 ± 0.051 E-score
3 | AATCCGTC | 0.39 ± 0.0333 E-score
4 | CAGAATCC | 0.447 ± 0.0238 E-score
5 | ATCGCGAG | 0.33 ± 0.00694 E-score
6 | ACCGGATA | 0.262 ± 0.0765 E-score
7 | AGAAATCG | 0.338 ± 0.0619 E-score
8 | ATTACCCA | 0.234 ± 0.0351 E-score
9 | ATTCACAA | 0.218 ± 0.0225 E-score
10 | ATCTCCTA | 0.337 ± 0.0176 E-score
11 | ATATATAT | 0.244 ± 0.0459 E-score
12 | ATCTAAAA | 0.244 ± 0.06 E-score
13 | AAATCATT | 0.223 ± 0.00449 E-score
14 | AGAATATG | 0.253 ± 0.0505 E-score
15 | ATAATTTC | 0.227 ± 0.0306 E-score
16 | CAAGATCC | 0.33 ± 0.0132 E-score
17 | AAATCGAT | 0.336 ± 0.0651 E-score
18 | ATCGTATC | 0.36 ± 0.0262 E-score
19 | ATCCGGAC | 0.272 ± 0.0502 E-score
20 | AATATAGA | 0.271 ± 0.00595 E-score
21 | CAATCTAG | 0.3742 ± 0.000815 E-score
22 | ATCCGTGA | 0.236 ± 0.116 E-score

Row | Sequence | binding signal
23 | ATTCGCTC | 0.231 ± 0.0553 E-score
24 | AATCCCCC | 0.215 ± 0.101 E-score
25 | ATATCGAA | 0.272 ± 0.135 E-score
26 | ATCTAGAG | 0.238 ± 0.0882 E-score
27 | CAAGATCG | 0.284 ± 0.0247 E-score
28 | ACGATTCC | 0.4 ± 0.0168 E-score
29 | AAATCTGC | 0.4558 ± 0.00312 E-score
30 | CAAATCTG | 0.43 ± 0.00733 E-score
31 | ACGAATCA | 0.247 ± 0.0177 E-score
32 | CAGATACC | 0.318 ± 0.0659 E-score
33 | ATCTTGAA | 0.286 ± 0.0202 E-score
34 | ACAATCCC | 0.2757 ± 0.00233 E-score
35 | AAGATTTA | 0.333 ± 0.0668 E-score
36 | AGTGTAAT | 0.362 ± 0.0129 E-score
37 | AGAATCGG | 0.375 ± 0.00432 E-score
38 | AAGTATCT | 0.249 ± 0.0273 E-score
39 | ATTCCCGG | 0.283 ± 0.0331 E-score
40 | AACGGATC | 0.25 ± 0.015 E-score
41 | CAAGATTG | 0.308 ± 0.0144 E-score
42 | AAATATAG | 0.237 ± 0.00681 E-score
43 | ATATCCGA | 0.4021 ± 0.00123 E-score
44 | AATCTGTC | 0.391 ± 0.00978 E-score

Row | Sequence | binding signal
45 | CACAGATA | 0.28 ± 0.0657 E-score
46 | ACCGAATC | 0.363 ± 0.0171 E-score
47 | ATCTTCCA | 0.319 ± 0.0516 E-score
48 | ATCCTCTA | 0.342 ± 0.0176 E-score
49 | ACCAAAGA | 0.208 ± 0.134 E-score
50 | AGAAATCT | 0.465 ± 0.00635 E-score
51 | AGTGAAAT | 0.208 ± 0.0317 E-score
52 | ACATAATC | 0.327 ± 0.0217 E-score
53 | CAGATATG | 0.393 ± 0.0499 E-score
54 | ACTGAATA | 0.204 ± 0.00699 E-score
55 | ATGTAATC | 0.462 ± 0.0104 E-score
56 | AATCACCA | 0.26 ± 0.00706 E-score
57 | AATATTGG | 0.202 ± 0.105 E-score
58 | AAATTTGC | 0.224 ± 0.0355 E-score
59 | AATCAGGC | 0.2903 ± 0.0023 E-score
60 | CAGATTCC | 0.473 ± 0.0158 E-score
61 | AGATCTCG | 0.431 ± 0.0229 E-score
62 | AATAAATC | 0.253 ± 0.0219 E-score
63 | ATCCTGCA | 0.261 ± 0.126 E-score
64 | AATCCATC | 0.367 ± 0.0565 E-score
65 | AGAGATAT | 0.391 ± 0.0365 E-score
66 | AATCGCTG | 0.234 ± 0.00581 E-score

Row | Sequence | binding signal
67 | CAGAATCA | 0.373 ± 0.00814 E-score
68 | AAGGAATC | 0.396 ± 0.0666 E-score
69 | ATACGCAA | 0.311 ± 0.105 E-score
70 | ATTACGGA | 0.366 ± 0.0276 E-score
71 | ATATTGGA | 0.241 ± 0.0475 E-score
72 | AAATCGAC | 0.341 ± 0.00515 E-score
73 | ATTTCGAA | 0.316 ± 0.0613 E-score
74 | ATTGCACG | 0.251 ± 0.046 E-score
75 | ATTTTTAC | 0.313 ± 0.0485 E-score
76 | AATAAAAT | 0.285 ± 0.0273 E-score
77 | AATCGCGT | 0.352 ± 0.0711 E-score
78 | ACGATTCT | 0.362 ± 0.0226 E-score
79 | AGGATCCT | 0.307 ± 0.0236 E-score
80 | ATATATGG | 0.224 ± 0.0844 E-score
81 | AAGATATA | 0.3097 ± 0.00108 E-score
82 | ATTTTTTG | 0.315 ± 0.021 E-score
83 | AATTTCGG | 0.245 ± 0.0953 E-score
84 | AGATTCCG | 0.4631 ± 0.000925 E-score
85 | CAATCCCA | 0.279 ± 0.00457 E-score
86 | AGGATCTG | 0.337 ± 0.025 E-score
